Values joined by “and” are separate entries in the source; they are usually repeats but may differ in a detail not shown here. Equal entries are not always repeated. A structure can be active in one record and inactive in another. Active and inactive are the calls of the source.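 The calls were made as follows, unless noted: active = inhibition at or above 50% relative to wild type and mutant plate controls; inactive = inhibition below 50%.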
Experiments:
[1] = inhibitors of TNFa-induced NFkB p65 translocation, primary screen, imaging, HUVEC, MLSMR starter and 10KST1 sets (AID 438;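 active = inhibition above 20% together with a positive visual image hit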;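 also: compound added about 3h40 before a 20 min TNFalpha stimulation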;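 as to inhibition: signal is the nuclear over cytoplasmic p65 intensity ratio per well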); conditions: HUVEC TNFa-induced p65 nuclear translocation; cell count: measured here: nuclei count (cytotoxicity indicator), at 2.08 µM; inhibition: at 2 µM, stronger effect = higher value, 0% TNFa-plus-vehicle, 100% no-TNFa wells
[2] = reduction of polyQ htt aggregates in cells – imaging, exon1htt(103Q)mCFP cells, high-content imaging, primary screen (AID 483;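 active = visual image review flags a hit and inhibition of aggregation exceeds 20%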;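 also: compound exposure lasted 3 days before fixation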;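 as to nuclei count: percent of the per-plate median nuclei count of sample wells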); conditions: exon1htt(103Q)mCFP cell line, aggregate imaging, at 2 µM; inhibition of aggregation: stronger effect = higher value; nuclei count: measured here: cell count, toxicity
[3] = endothelial E-selectin expression blockers – imaging, HUVEC, immunofluorescence, MLSMR starter and 10KST1 sets, primary screen (AID 487;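 active = visually confirmed hit in the image check and inhibition above 20%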;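 as to inhibition: signal is fraction of cell area covered by stained E-selectin grains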;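 as to nuclei count: 100% = median nuclei count of all wells on the same plate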); conditions: HUVEC TNFalpha-induced E-selectin immunofluorescence imaging, at 2 µM; inhibition: stronger effect = higher value; nuclei count: measured here: cell number, toxicity
[4] = Primary imaging screen for DUSP6 inhibitors that restore phospho-Erk in transfected HeLa cells, chemical complementation (AID 609;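 active = compounds giving at least 50% inhibition in the cell-based MKP-3 phosphatase rescue imaging test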;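 as to inhibition: phospho-Erk level distribution per well compared with pooled transfected vehicle control wells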); conditions: HeLa MKP-3 transfected, phospho-Erk imaging KS statistic, at 10 µM, cells stimulated with TPA for 15 min
[5] = biological target: Dual specificity protein phosphatase 6 (Homo sapiens) (UniProt Q16828); assay: as above; conditions: HeLa MKP-3 transfected, phospho-Erk imaging KS statistic; at 10 µM; stronger effect = higher value; cells stimulated with TPA for 15 min
[6] = biological target: Voltage-gated potassium channel subunit beta-2 (Rattus norvegicus) (UniProt P62483); assay: inhibitors of rat Kvbeta2 reductase activity – biochemical, NADPH fluorescence, primary screen (AID 622;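 active = fluorescence slope higher than the sample average by over 3 SD, cut at about -0.22 in these data, passing the limit was not always enough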;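 also: slope of raw intensity against log time taken from 70 to 1610 s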); conditions: recombinant KvBeta, 4-cyanobenzaldehyde reduction, at 10 µM, stronger effect = higher value
[7] = biological target: Voltage-gated potassium channel subunit beta-2 (Rattus norvegicus) (UniProt P62483); assay: enhancers of rat Kvbeta2 NADPH turnover – biochemical, NADPH fluorescence, primary screen (AID 623;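 active = NADPH fluorescence slope more negative than the mean of all samples by about 3 SD, 99.7% confidence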;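 also: fluorescence intensity change per second fitted from 20 to 320 s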); conditions: Recombinant KvBeta, NADPH fluorescence decrease slope, 10 min; at 10 µM; stronger effect = lower value
[8] = biological target: Alpha-2C adrenergic receptor (Homo sapiens) (UniProt P18825); assay: compounds altering alpha2C-coupled GIRK flux – cell-based, HEK293 alpha2C/GIRK1/2, thallium flux, primary screen (AID 624;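 active = fluorescence slope after compound addition differing from the mean of all screened samples at 99.7% confidence, in either direction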;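 also: slope of fluorescence ratio to pre-addition baseline per second over 15 to 24 s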); conditions: thallium flux BTC fluorescence, at 10 µM, actives lie on both sides
[9] = inhibitors of larval lipid processing in zebrafish, primary screen, whole organism, PED6 fluorescence, gall bladder and intestine (AID 686;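 active = a full or partial loss of lipid-probe fluorescence in the fish gall bladder, intestine or both, judged by eye; inactive = no fluorescence loss, or compound toxic to the fish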;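 also: larvae 5 to 7 days old with five fish per well; signal comes from phospholipase A2 cleavage of quenched PED6 carried via bile; overnight exposure to compound and PED6 before scoring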); conditions: Zebrafish larvae PED6 lipid processing, fluorescence scoring; screened at 20 µM (by protocol)
[10] = loss of swimming-algae plug formation – whole organism, Chlamydomonas reinhardtii, WT vs cilia-less mutant, absorbance, 96-well, primary screen (AID 463189); conditions: Chlamydomonas reinhardtii gravitaxis, OD600 absorbance, 2 days; at 10 µM; stronger effect = higher value;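 also: 0% = wild type cc124 cells in DMSO and 100% = ciliumless bld1 mutant cells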
[11] = blockers of RIG-like receptor reporter activation – cell-based, Sendai virus stimulus, luciferase, 10K MLSCN set, TLR/RLR signaling modifier project, primary screen (AID 602276;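 active = inhibition at or above 50% at 10 µM; inactive = inhibition below 50%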;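 also: firefly luciferase from ISG56 promoter only with Renilla not read in this screen; 0% = Sendai virus plus DMSO and 100% = medium plus DMSO without virus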); conditions: HEK293 RL24 IRF3 luciferase reporter, at 10 µM, stronger effect = higher value
[12] = TLR3 IRF3 reporter activation blockers – cell-based, poly I:C stimulus, luciferase, 10K MLSCN set, primary screen (AID 602277;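 active = inhibition of the reporter signal at or above 50%; inactive = inhibition below 50%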); conditions: HEK293-TLR3 RL24 IRF3 luciferase reporter, at 10 µM, stronger effect = higher value
[13] = measured here: cell density z-score
[14] = measured here: nuclear c-Myc green intensity z-score
[15] = measured here: nuclear pErk red intensity z-score, stronger effect = higher value

Chain of Dual specificity protein phosphatase 6 (Homo sapiens) (Q16828 whole entry, looked up): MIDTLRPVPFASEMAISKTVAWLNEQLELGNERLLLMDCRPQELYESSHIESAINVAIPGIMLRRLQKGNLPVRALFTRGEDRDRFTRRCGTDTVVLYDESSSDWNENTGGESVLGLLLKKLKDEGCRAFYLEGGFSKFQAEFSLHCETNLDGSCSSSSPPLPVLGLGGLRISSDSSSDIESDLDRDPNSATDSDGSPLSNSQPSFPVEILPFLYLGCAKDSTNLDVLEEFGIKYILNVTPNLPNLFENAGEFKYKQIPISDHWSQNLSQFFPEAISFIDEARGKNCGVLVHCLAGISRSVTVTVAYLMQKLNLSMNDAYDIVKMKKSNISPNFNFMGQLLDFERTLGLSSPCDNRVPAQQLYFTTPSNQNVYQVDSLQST
Chain of Voltage-gated potassium channel subunit beta-2 (Rattus norvegicus) (P62483 whole entry, looked up): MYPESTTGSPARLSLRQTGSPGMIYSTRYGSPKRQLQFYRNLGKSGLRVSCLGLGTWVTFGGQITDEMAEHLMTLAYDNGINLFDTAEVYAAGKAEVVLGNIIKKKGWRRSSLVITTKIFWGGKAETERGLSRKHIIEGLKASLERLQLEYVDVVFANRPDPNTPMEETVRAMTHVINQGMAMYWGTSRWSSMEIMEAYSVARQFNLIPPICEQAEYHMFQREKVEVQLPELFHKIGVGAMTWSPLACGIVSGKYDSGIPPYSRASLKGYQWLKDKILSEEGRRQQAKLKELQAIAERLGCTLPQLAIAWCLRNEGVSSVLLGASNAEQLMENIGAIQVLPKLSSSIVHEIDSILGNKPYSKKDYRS
Chain of Alpha-2C adrenergic receptor (Homo sapiens) (P18825 whole entry, looked up): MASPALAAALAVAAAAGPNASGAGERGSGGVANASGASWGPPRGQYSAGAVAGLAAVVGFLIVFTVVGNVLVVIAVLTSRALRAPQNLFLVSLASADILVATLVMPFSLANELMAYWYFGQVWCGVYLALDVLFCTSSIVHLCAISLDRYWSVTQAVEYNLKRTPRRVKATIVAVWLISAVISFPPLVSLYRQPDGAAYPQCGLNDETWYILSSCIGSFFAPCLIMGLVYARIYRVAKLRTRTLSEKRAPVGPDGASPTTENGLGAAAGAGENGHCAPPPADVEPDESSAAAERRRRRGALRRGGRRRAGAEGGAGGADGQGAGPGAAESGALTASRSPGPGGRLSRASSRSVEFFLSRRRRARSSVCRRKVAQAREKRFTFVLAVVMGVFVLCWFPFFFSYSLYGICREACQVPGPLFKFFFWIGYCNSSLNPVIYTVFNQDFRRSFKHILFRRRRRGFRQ

Compound | cell count [1] | inhibition [1] | inhibition of aggregation [2] | nuclei count [2] [%] | inhibition [3] | nuclei count [3] [%] | z-score [4, 13] | z-score [4, 14] | z-score [4, 15] | inhibition [5] | fluorescence slope [6] | NADPH fluorescence slope [7] | slope [8] | outcome [9] | inhibition [10] | inhibition [11] | inhibition [12]
COc1ccccc1N1CCN(CC(O)COc2cccc3ccccc23)CC1 (stereo not given) | 617 | -3.6% (inactive) | -18.7% (inactive) | 108 | -26.2% (inactive) | 107 | 0.673 | -1.31 | -2.39 | 8% (inactive) | -0.431 (inactive) | -7.7e-05 (inactive) | 0.00349 (inactive) | inactive | 7.05% (inactive) and 42.9% (inactive) | 16.5% (inactive) | 36.9% (inactive)
Cc1cccc(N2C(=O)CC(N3CCN(Cc4ccc(Cl)cc4)CC3)C2=O)c1 (stereo not given) | 544 | -6.1% (inactive) | 17.3% (inactive) | 110 | -107% (inactive) | 132 | 1.1 | -1.84 | -0.334 | 3.56% (inactive) | -0.551 (inactive) | -3.6e-05 (inactive) | 0.00524 (inactive) | inactive | -12.9% (inactive) | 16.4% (inactive) | 18% (inactive)
CN1CCC(=C2c3ccccc3CC(=O)c3sccc32)CC1 | 641 | 5.3% (inactive) | 5.4% (inactive) | 97.7 | -56.9% (inactive) | 126 | 2.91 | 0.175 | -2.59 | 10.2% (inactive) | -0.5 (inactive) | -6.2e-05 (inactive) | 0.00525 (inactive) | inactive | -11.3% (inactive) and 22.8% (inactive) | -1.65% (inactive) | 51.2% (active)
CC(=O)OCC[N+](C)(C)C | 554 | -8.9% (inactive) | 10.6% (inactive) | 93.8 | -102% (inactive) | 102 | -0.918 | -0.674 | -0.99 | -0.493% (inactive) | -0.431 (inactive) | 1.1e-05 (inactive) | 0.0173 (active) | inactive | -4.51% (inactive) | 11.3% (inactive) | 31.5% (inactive)
Cc1nc2sccn2c(=O)c1CCN1CCC(=C(c2ccccc2)c2ccc(F)cc2)CC1 | 635 | -7.7% (inactive) | 5% (inactive) | 114 | -100% (inactive) | 123 | -1.15 | 0.767 | 0.616 | 17.3% (inactive) | -0.433 (inactive) | -1.2e-05 (inactive) | 0.00383 (inactive) | inactive | 24.7% (inactive) and 164% (active) | 18.4% (inactive) | 19.4% (inactive)
Cc1ccc(Cl)c(Nc2ccccc2C(=O)O)c1Cl | 583 | 1.3% (inactive) | 12.3% (inactive) | 91.1 | -70.5% (inactive) | 95.9 | -0.43 | -0.511 | -0.695 | -8.38% (inactive) | -0.487 (inactive) | -4.2e-05 (inactive) | 0.00556 (inactive) | inactive | 20.2% (inactive) and 61% (active) | 16.4% (inactive) | 40.3% (inactive)
CNCCCC12CCC(c3ccccc31)c1ccccc12 | 541 | -4.8% (inactive) | 19.8% (inactive) | 83.4 | -80.6% (inactive) | 114 | -1.24 | 0.435 | 1.73 | 3.45% (inactive) | -0.501 (inactive) | -9.7e-05 (inactive) | 0.00463 (inactive) | inactive | 6.33% (inactive) and 2.26% (inactive) | -23.6% (inactive) | 55.4% (active)
COc1ccc2nc(S(=O)Cc3ncc(C)c(OC)c3C)[nH]c2c1 (stereo not given) | 542 | 1.6% (inactive) | 2.2% (inactive) | 97.5 | -24.2% (inactive) | 108 | 0.164 | 1.22 | -0.909 | 25.7% (inactive) | -0.449 (inactive) | -7.2e-06 (inactive) | 0.00367 (inactive) | inactive | 27% (inactive) | -9.53% (inactive) | -10.5% (inactive)
Cc1ccc(C2/C(=C(/O)c3cnn(-c4ccccc4)c3C)C(=O)C(=O)N2CCN2CCOCC2)o1 (stereo not given) | 520 | -2.8% (inactive) | 10.2% (inactive) | 100 | -56.6% (inactive) | 126 | -0.925 | 1.9 | -0.672 | -10.5% (inactive) | -0.531 (inactive) | -4.5e-05 (inactive) | 0.00497 (inactive) | inactive | -18.9% (inactive) | -28.4% (inactive) | -75.5% (inactive)
CC(C)(Oc1ccc(CCNC(=O)c2ccc(Cl)cc2)cc1)C(=O)O | 649 | -3% (inactive) | 5.2% (inactive) | 107 | -101% (inactive) | 135 | -0.113 | -1.08 | -0.613 | 15.3% (inactive) | -0.452 (inactive) | -4.1e-05 (inactive) | 0.00448 (inactive) | inactive | 39.4% (inactive) | 9.06% (inactive) | 22.2% (inactive)
CCCOc1cccc(C2/C(=C(/O)c3ccccc3)C(=O)C(=O)N2CCN(C)C)c1 (stereo not given) | 511 | -3.9% (inactive) | -5.1% (inactive) | 109 | -90.6% (inactive) | 134 | -0.467 | 0.337 | 1.7 | -0.159% (inactive) | -0.431 (inactive) | -5.6e-05 (inactive) | 0.00489 (inactive) | inactive | 30.4% (inactive) | 15.1% (inactive) | 19.2% (inactive)
CC(=O)Oc1cccc2c1C(=O)c1c(OC(C)=O)cc(C(=O)O)cc1C2=O | 646 | 3.9% (inactive) | 6.8% (inactive) | 105 | -52.7% (inactive) | 124 | -1.09 | -1.04 | -0.102 | -9.66% (inactive) | -0.438 (inactive) | -4.5e-05 (inactive) | 0.00622 (inactive) | inactive | -7.39% (inactive) | 4.71% (inactive) | 26.5% (inactive)
CC(=O)OCC(=O)[C@@]12OC(C)(C)O[C@@H]1C[C@H]1[C@@H]3C[C@H](F)C4=CC(=O)C=C[C@]4(C)[C@@]3(F)[C@@H](O)C[C@@]12C | 518 | -0.9% (inactive) | 2% (inactive) | 53.2 | -73.2% (inactive) | 104 | -0.49 | -0.238 | -0.0296 | -2.46% (inactive) | -0.449 (inactive) | -7.8e-05 (inactive) | 0.00478 (inactive) | inactive | -12.6% (inactive) | 5.9% (inactive) | 40.3% (inactive)
COc1ccc(C(=O)Nc2cccnc2)cc1C(=O)Nc1cccnc1 | 654 | 4.4% (inactive) | -4.7% (inactive) | 101 | -4.7% (inactive) | 72.8 | 0.737 | -0.175 | -0.517 | 23.4% (inactive) | -0.448 (inactive) | -4.6e-05 (inactive) | 0.00454 (inactive) | inactive | -3.27% (inactive) | 11.5% (inactive) | 36% (inactive)
Nc1cccc(C(=O)O)c1 | 563 | 3.8% (inactive) | 28.2% (inactive) | 59 | -31.1% (inactive) | 97.4 | 1.14 | 0.242 | -0.0201 | 12.4% (inactive) | -0.462 (inactive) | -4.9e-05 (inactive) | 0.00577 (inactive) | inactive | -1.48% (inactive) | 9.57% (inactive) | 34.4% (inactive)
CC(=O)OCC(=O)[C@H]1CC[C@H]2[C@@H]3CC=C4C[C@@H](O)CC[C@]4(C)[C@H]3CC[C@]12C | 586 | -9.5% (inactive) | 16.5% (inactive) | 99.7 | -22.1% (inactive) | 128 | 0.459 | 0.562 | -0.353 | 17.3% (inactive) | -0.45 (inactive) | -6.8e-05 (inactive) | 0.00533 (inactive) | inactive | 35% (inactive) | 9.44% (inactive) | 25.1% (inactive)
COCCc1ccc(OCC(O)CNC(C)C)cc1 (stereo not given) | 534 | 1.4% (inactive) | -4.4% (inactive) | 85.7 | -71.5% (inactive) | 108 | -1.75 | 1.07 | 0.0458 | 8% (inactive) | -0.46 (inactive) | -3.7e-05 (inactive) | 0.00577 (inactive) | inactive | -6.24% (inactive) and 33.7% (inactive) | 15.3% (inactive) | 32.2% (inactive)
Nc1ncnc2c1ncn2[C@@H]1O[C@H](CO)[C@@H](O)[C@H]1O | 562 | -1.7% (inactive) | -15.3% (inactive) | 101 | -40.5% (inactive) | 128 | 0.315 | -0.14 | 0.779 | -12.3% (inactive) | -0.453 (inactive) | -3.6e-05 (inactive) | 0.00542 (inactive) | inactive | -7.15% (inactive) | 11.2% (inactive) | 25.6% (inactive)
CN(CCO)CC(O)Cn1cnc2c1c(=O)n(C)c(=O)n2C (stereo not given) (tested in a mixture with another compound) | 638 | -0.3% (inactive) | 1.1% (inactive) | 103 | 6.8% (inactive) | 125 | 0.569 | 0.0927 | 0.334 | 10.2% (inactive) | -0.511 (inactive) | -6e-05 (inactive) | 0.00421 (inactive) | inactive | -10.3% (inactive) | 3.79% (inactive) | 33.4% (inactive)
COc1ccccc1NC(=O)C1=C(C)NC(SCC(=O)c2ccc(C)cc2)=C(C#N)C1c1ccco1 (stereo not given) | 529 | -0.5% (inactive) | 9.6% (inactive) | 99.4 | 6.5% (inactive) | 114 | 0.647 | -0.415 | 1.41 | -2.07% (inactive) | -0.481 (inactive) | -7.1e-05 (inactive) | 0.00753 (inactive) | inactive | 36.3% (inactive) | -17.3% (inactive) | -56.3% (inactive)
